Test results as given in PubChem BioAssay AID1159580 (chemical genetic matrix, 2015).
Values joined by “and” are separate entries in the source; they are usually repeats but may differ in a detail not shown here. Identical values can stand only once. About 2,000 (36%) of roughly 5,500 compounds were called active. Inconclusive results (about 18%) are left out. No stated cut-off is given here; in the data, active means normalized growth mostly below about 0.91 (no sharp cut-off); inconclusive means no clear call, values can overlap the other calls; inactive means mostly above about 0.92. The list shows a part of the results.

Assay: chemical genetic growth profiling, strain panel (AID 1159580);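 further: tested at 20 µM; growth read once vehicle control cultures reached saturation at 30 °C; 1 = growth at the plate median or of vehicle wells; lower values mean less growth of the strain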
Details: S. cerevisiae deletion strains, growth OD

Measured: normalized growth

O=C1CCCN1CC#CCN1CCCC1
inactive: locus YAL013W, strain DEP1, active compounds read low 1.02 and 1.01 | locus YAL021C, strain ccr4, active compounds read low 1.01 | locus YAL026C, strain drs2, active compounds read low 1.03 | locus YAL030W, strain snc1, active compounds read low 1.02 | locus YAL040C, strain CLN3, active compounds read low 1.01 | locus YBL061C, strain skt5, active compounds read low 1.02 | locus YBR009C, strain hhf1, active compounds read low 1.01 | locus YBR021W, strain FUR4, active compounds read low 0.985 and 1.01 | locus YBR023C, strain chs3, active compounds read low 1.02 | locus YBR171W, strain sec66, active compounds read low 1.02 | locus YBR229C, strain ROT2, active compounds read low 1 and 1.01 | locus YBR231C, strain swc5, active compounds read low 1.03 | locus YBR279W, strain paf1, active compounds read low 1.01 | locus YCL011C, strain gbp2, active compounds read low 1.02 | locus YCL016C, strain dcc1, active compounds read low 1.02 | locus YCL029C, strain bik1, active compounds read low 1.01 and 1.02 | locus YCL061C, strain MRC1 (second series), active compounds read low 1 | locus YCL069W, strain vba3, active compounds read low 1.02 | locus YCR088W, strain abp1, active compounds read low 1.03 | locus YDL005C, strain med2, active compounds read low 1.03 | locus YDL035C, strain GPR1, active compounds read low 1 and 1.03 | locus YDL040C, strain nat1, active compounds read low 1.01 | locus YDL074C, strain BRE1, active compounds read low 0.994 and 1.02 | locus YDL101C, strain DUN1, active compounds read low 0.997 and 1.01 | locus YDL134C, strain PPH21, active compounds read low 1.01 | locus YDL185W, strain tfp1, active compounds read low 1.03 and 1.01 | locus YDL192W, strain arf1, active compounds read low 1.01 and 1.02 | locus YDR001C, strain nth1, active compounds read low 1.02 | locus YDR069C, strain doa4, active compounds read low 1.03 | locus YDR101C, strain arx1, active compounds read low 0.979 and 1.01 | locus YDR137W, strain rgp1, active compounds read low 1.03 | locus YDR150W, strain NUM1, active compounds read low 1.01 and 1 and 1.02 | locus YDR159W, strain sac3, active compounds read low 0.999 | locus YDR162C, strain NBP2, active compounds read low 1.02 and 1.01 | locus YDR195W, strain ref2 1.02 | locus YDR297W, strain sur2, active compounds read low 1.02 | locus YDR318W, strain mcm21, active compounds read low 1.01 and 1.02 | locus YDR334W, strain swr1, active compounds read low 1.02 | locus YDR335W, strain msn5, active compounds read low 1.02 | locus YDR363W, strain ESC2, active compounds read low 1.01 | locus YDR388W, active compounds read low 1.01 | locus YDR392W, strain spt3, active compounds read low 1.01 | locus YDR502C, strain sam2, active compounds read low 1.02 and 1.01 | locus YEL003W, strain gim4, active compounds read low 1.02 | locus YEL037C, strain rad23, active compounds read low 1.02 | locus YEL061C, strain CIN8 (second series), active compounds read low 1.02 | locus YEL061C, strain CIN8, active compounds read low 1 | locus YER002W, strain NOP16, active compounds read low 0.985 | locus YER015W, strain faa2, active compounds read low 1.02 | locus YER016W, strain bim1, active compounds read low 1.01 | locus YER110C, active compounds read low 1.02 | locus YER111C, strain swi4, active compounds read low 1.03 | locus YER155C, strain BEM2 (second series), active compounds read low 1.03 | locus YER155C, strain BEM2, active compounds read low 0.994 and 1.01 | locus YER167W, strain BCK2, active compounds read low 1 and 1.02 | locus YFR010W, strain ubp6, active compounds read low 1.03 | locus YGL078C, strain dbp3, active compounds read low 1.02 and 0.999 | locus YGL086W, strain mad1, active compounds read low 0.999 and 1.03 | locus YGL167C, strain pmr1, active compounds read low 1.01 | locus YGL173C, strain kem1, active compounds read low 1.01 | locus YGL227W, strain vid30, active compounds read low 1.02 | locus YGL240W, strain doc1, active compounds read low 1.02 | locus YGL248W, strain PDE1, active compounds read low 1.02 and 1.01 | locus YGL253W, strain hxk2, active compounds read low 1.02 | locus YGR078C, strain PAC10, active compounds read low 1 and 0.996 and 1.01 | locus YGR135W, strain pre9, active compounds read low 1.04 and 0.991 | locus YGR229C, strain SMI1, active compounds read low 1 | locus YGR252W, strain gcn5, active compounds read low 1.1 and 1.03 | locus YHR013C, strain ard1, active compounds read low 1.04 | locus YHR027C, strain rpn1, active compounds read low 1.02 | locus YHR030C, strain SLT2, active compounds read low 1.01 and 1.02 | locus YHR079C, strain IRE1 (second series), active compounds read low 1.01 and 1.02 | locus YHR079C, strain IRE1, active compounds read low 1.02 | locus YHR094C, strain hxt1, active compounds read low 1.01 | locus YHR129C, strain ARP1, active compounds read low 1 | locus YHR142W, strain chs7, active compounds read low 1.05 | locus YHR200W, strain rpn10, active compounds read low 1.01 and 1.02 | locus YIL066C, strain RNR3, active compounds read low 1.02 and 1.03 | locus YIL073C, strain SPO22, active compounds read low 1.06 and 1.1 | locus YIL125W, strain kgd1, active compounds read low 1 and 1.01 | locus YIR030C, strain dcg1, active compounds read low 1.01 and 1.02 | locus YJL092W, strain hpr5, active compounds read low 1.01 | locus YJL095W, strain BCK1 (second series), active compounds read low 1.02 | locus YJL095W, strain BCK1, active compounds read low 1 and 1.03 and 0.996 | locus YJL115W, strain asf1, active compounds read low 1.04 | locus YJL129C, strain trk1, active compounds read low 1.04 | locus YJL134W, strain LCB3, active compounds read low 1.01 | locus YJL154C, strain vps35, active compounds read low 1.01 | locus YJL164C, strain tpk1, active compounds read low 1.02 | locus YJL166W, strain qcr8, active compounds read low 1.02 | locus YJL168C, strain set2, active compounds read low 1 and 1.02 | locus YJL187C, strain SWE1 (second series), active compounds read low 0.999 and 1 | locus YJL187C, strain SWE1, active compounds read low 1.02 | locus YJR043C, strain POL32, active compounds read low 1 and 1.02 | locus YJR066W, strain TOR1, active compounds read low 0.971
